This is part of a sample that, as a whole, favours compounds with a hit. Of some 83,000 tested, about 20% had one in any assay.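 48-hour exposure, single concentration, 96-well plates; percent growth endpoint where 0 means no net growth. Active: below 10.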 Calls of active or inactive are those of the source.

For this test, the system named is HT29 colon. Put plainly: NCI-60 one-dose screen, 48 h (100 = growth as untreated, 0 = no growth, -100 = all killed). Particulars: 10 µM unless noted. As for the experimental part:
Growth inhibition of the HT29 human tumor cell line is measured as a screen for anti-cancer activity. Cells are grown in 96 well plates and exposed to the test compound for 48 hours. Compounds are tested at a single concentration, which is 10^-5 M for most compounds. The reported endpoint is percent growth (GI% or GIPRCNT), where numbers from 0 - 100% represent growth inhibition, and numbers from -100% - 0 represent cell death. For example, a value of 40 represents 60% growth inhibition. A value of 0 means no net growth occurred over the course of the experiment. A value of -40 indicates 40% of cells at the beginning of the experiment died by the end of the experiment. A value of -100 means all cells are dead at the end of the experiment.
NCI-60 Human Tumor Cell Lines Screen was performed using the standard one-dose NCI protocol, which is described in more detail at https://dtp.cancer.gov/discovery_development/nci-60/default.htm.
Compounds with GIPRCNT values below 10 were considered active. Activity score was based on GIPRCNT using the following formula: […]
Score is 0 for GIPRCNT values of 100 or above, 50 for GIPRCNT values of 0, and 100 for GIPRCNT values of -100.
As for `COc1cc2c(-c3cc4c(cc3CNCCc3ccc5c(c3)OCO5)OCO4)cccc2c(OC)c1O`, the growth is 92% (inactive).

Take `COc1ccc(C/C(=C(\C)c2ccc(OCCN3CCCC3)cc2)c2ccc(OCCN3CCCC3)cc2)cc1`: the growth was -58.1% (active).

Consider `COc1ccc(C(=O)CC#N)cc1`, for which the growth was 126% (inactive).

Take `C=C(C)[C@@H]1CC[C@]2(C(=O)N3CCN(C)CC3)CC[C@]3(C)[C@H](CC[C@@H]4[C@@]5(C)C/C(=C/c6ccncc6)C(=O)C(C)(C)[C@@H]5CC[C@]43C)[C@@H]12`: the growth is 15.8% (inactive).

Regarding `CC1(C)CC(=O)C2=C(C1)N(c1ccc(F)cc1F)C(N)=C(C#N)C2c1cc(Br)ccc1F` (stereo not given), the growth is 83.5% (inactive).

As to `CN1CCC(=C(c2ccccc2)c2ccccc2)C(c2ccccc2)C1` (stereo not given), the growth was 82.9% (inactive).

`COc1ccc(C(=O)NNc2nc(Cl)nc(N3CCN(C(c4ccccc4)c4ccccc4)CC3)n2)cc1`: the growth was -57.3% (active).

With `Cc1cc2nc3c4cccc(O)c4n(CCN(C)C)c3nc2cc1C`, the growth is 31.1% (inactive).

Turning to `Cc1ccc(-n2c3c(c(-c4ccccc4)c2-c2ccccc2)C2=NCCN2C=N3)cc1`, the growth was 88% (inactive).

As to `COc1cc2c(c(O)c1Cl)C(=O)c1c(O)cc(C[C@H](C)O)cc1[C@H]2[C@H]1c2cc(C[C@H](C)O)cc(O)c2C(=O)c2c1cc(OC)c(Cl)c2O`, the growth is 9.65% (active).

For the compound `C/C(=N\Nc1cc(C)nc2ccc(Br)cc12)c1ccc([N+](=O)[O-])cc1`, the growth was 37.3% (inactive).

Take `Nc1n[nH]c2cccc(C#Cc3cccc(C(=O)Nc4cccc(C(F)(F)F)c4)c3)c12`: the growth was 38.8% (inactive).

Take `CCCCN1C=CCN(CCCC)C1`: the growth was 49.2% (inactive).

Consider `COc1cc(/C=C\c2cc(OC)c(OC)c(OC)c2)cc(N)c1OC`, for which the growth is 87% (inactive).

In the case of `Cc1cccc(C)c1N=c1oc2ccc(Cl)cc2nc1-c1ccccc1O`, the growth is 80.5% (inactive).

Take `COc1ccc2[nH]c(O)c(/C=c3/cc4c(c(-c5ccc(F)cc5)n3)=Nc3ccccc3-4)c2c1`: the growth is -29.8% (active).

For the compound `COc1ccc(/C=C/c2nc(Nc3ccc(S(=O)(=O)Nc4cc(C)on4)cc3)c3ccccc3n2)cc1`, the growth is 69.3% (inactive).

As for `C[C@@H](Nc1ncnc2ccc(-c3cnc(N)nc3)cc12)c1ccc(F)cc1`, the growth was 84.9% (inactive).

In the case of `O=C(N/N=C/c1cc2ccccc2n2nnnc12)Nc1ccccc1`, the growth is 97.2% (inactive).

Turning to `Cc1nn(-c2ccccc2)c(Cl)c1/C=N\N=c1/sc2ccccc2n1C`, the growth was 93.3% (inactive).

Consider `Cc1nnc2c(Cc3ccccc3)nc3ccccc3n12`, for which the growth was 105% (inactive).

As to `COc1ccc(C(=O)Cn2c(C(=O)c3ccccc3)nc3ccccc32)cc1`, the growth is 14.2% (inactive).

As to `O=C(NCCNc1nccc(-c2c(-c3cccc(F)c3)nc3sccn23)n1)c1ccc(Cl)cc1`, the growth was 35.2% (inactive).

As to `O=C1c2ccccc2CCC12OC2c1cn(-c2ccccc2)nc1-c1ccc(Cl)cc1` (stereo not given), the growth is 102% (inactive).

Consider `Cc1c(C(=O)NCCC(=O)NO)sc2ncnc(Nc3ccc(NC(=O)Nc4cccc(C(F)(F)F)c4)cc3)c12`, for which the growth is 110% (inactive).

`Nc1n[nH]c2cccc(C#Cc3cccc(C(=O)Nc4cc(CN5CCOCC5)cc(C(F)(F)F)c4)c3)c12`: the growth is 18% (inactive).

With `CCCCCN1C=C/C(=C\C(=O)N(C)c2ccc(OC(F)(F)F)cc2)c2ccccc21`, the growth was 81.2% (inactive).

Regarding `O=S(=O)(NCCCNc1nccc(-c2c(-c3cccc(F)c3)nc3sccn23)n1)c1cccc(F)c1`, the growth is 30.6% (inactive).

`COc1ccc(C(=O)/C=C/c2cc3ccccc3n3nnnc23)cc1`: the growth was 110% (inactive).

As for `CCN(CC)c1ccc(C(=O)c2ccccc2)cc1`, the growth is 95% (inactive).

With `Cn1c2ccccc2c2c3c(c4c5ccccc5n(C)c4c21)C(=O)OC3`, the growth was 105% (inactive).

On to `CC(C)N1C(=O)S/C(=C2/SC(=O)N(C(C)C)C2=O)C1=O`, for which the growth is 102% (inactive).

As for `COc1cc(/C=N/O)nc(-c2ccccn2)c1`, the growth is 32.6% (inactive).

Regarding `O=C(N/N=C/c1ccc(Oc2ccccc2)cc1)c1cnn2c1NC(c1ccccc1)C2` (stereo not given), the growth is 65.8% (inactive).

As to `O=[N+]([O-])CC(c1ccccc1)c1c[nH]c2ccccc12` (stereo not given), the growth is 12.5% (inactive).

Take `c1ccc2c(-c3c[nH]c4ccccc34)c3c(cc2c1)[nH]c1ccccc13`: the growth is 72.5% (inactive).

Consider `N#C/C(=C\c1ccccn1)c1nc2cc(Cl)ccc2s1`, for which the growth is 86.4% (inactive).

As to `NS(=O)(=O)c1ccc(CCN2C(=O)C=CC2=O)cc1`, the growth is 97.2% (inactive).

Regarding `Cc1ccccc1NS(=O)(=O)c1cccc(C(=O)Nc2ccc(Br)cc2)c1`, the growth is 47.8% [25 µM] (inactive).

For the compound `COc1cc2nc(-c3ccc(Cl)cc3)cc(OCCCN3CCOCC3)c2cc1OC`, the growth is 22.3% (inactive).
